A selection: hits, their analogues and other compounds. The true share with any hit is near 3.1%.
RAD52 anneal inh: inhibitors of human RAD52 DNA annealing. P43351. recombinant RAD52 DNA annealing, FRET fluorescence. inhibition, % at 18.7 µM. 0.46% of 360,000 active. AID 651710;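 active means every replicate showing at least 50% inhibition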
dFosB activator: enhances mouse delta FosB homodimer DNA binding | activation, % at 25 µM | purified delta FosB, TAMRA-CDK5 oligo fluorescence polarization; percent of positive-control signal above neutral wells | P13346 | 0.99% of 340,000 active;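 active means mean activation above about 17%, with every replicate also reaching it, limit read from the data, passing the limit was not always enough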
INS-1E GSIS act: GLuc luminescence reporter in INS-1E cells, primary screen for activators of glucose-dependent secretion of insulin; INS-1E GLuc reporter insulin secretion, 2-3 h; activation, % at 16.6 µM; 0.61% of 370,000 active; AID 743287;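 active means lowest replicate activation of at least 40%, so every replicate reaches that level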
MLL AF4-AF9 inh: inhibitors of human MLL-AF4/AF9 interaction. 0.47% of 350,000 active. AlphaScreen, biotin-AF4 peptide binding to FLAG-AF9. P42568. inhibition, % at 10 µM. AID 651704;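 active means every replicate reaching a set inhibition limit, whatever the replicate mean, cut at about 25% in these data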
Target sequence (P42568 whole entry, looked up): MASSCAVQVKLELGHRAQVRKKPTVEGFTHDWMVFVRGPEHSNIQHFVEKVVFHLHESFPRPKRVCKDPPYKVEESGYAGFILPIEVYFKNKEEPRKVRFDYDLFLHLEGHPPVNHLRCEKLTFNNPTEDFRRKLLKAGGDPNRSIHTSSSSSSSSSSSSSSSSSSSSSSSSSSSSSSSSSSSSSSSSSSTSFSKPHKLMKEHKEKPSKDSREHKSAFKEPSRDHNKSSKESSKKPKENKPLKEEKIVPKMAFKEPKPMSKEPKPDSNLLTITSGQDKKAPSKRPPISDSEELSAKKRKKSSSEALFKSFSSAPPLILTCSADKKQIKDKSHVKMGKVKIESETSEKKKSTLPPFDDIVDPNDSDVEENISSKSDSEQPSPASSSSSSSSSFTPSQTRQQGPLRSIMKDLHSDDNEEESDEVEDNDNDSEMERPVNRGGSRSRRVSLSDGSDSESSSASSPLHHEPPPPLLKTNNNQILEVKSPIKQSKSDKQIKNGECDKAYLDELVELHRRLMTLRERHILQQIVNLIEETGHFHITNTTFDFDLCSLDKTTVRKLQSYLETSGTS
DENV2 CPE: protects cells from dengue virus 2 cytopathic effect; 1.7% of 350,000 active; CPE inhibition, % at 9.99 µM; DENV2-infected cells, cytopathic effect rescue, plate reader; in the data active means CPE inhibition above about 20%, passing the limit was not always enough; tested in BHK-21 cells
RAD54 branch: blocks human RAD54 Holliday junction branch migration; 0.14% of 360,000 active; AID 602329; Q92698; inhibition, % at 10.4 µM; FAM/BHQ fluorescence;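 active means mean normalized replicate activity at least 40 and at least half of replicates scoring 40 or more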;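 further: inhibitors cause a drop in the FAM fluorescence signal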
A number is an active result; i = inactive; nt = no result given; ! = not confirmed by another sample.

SMILES	RAD52 anneal inh	dFosB activator	INS-1E GSIS act	MLL AF4-AF9 inh	DENV2 CPE	RAD54 branch
CNC[C@H]1Oc2ccc(NC(=O)Nc3ccc(C(F)(F)F)cc3)cc2CC(=O)N([C@H](C)CO)C[C@@H]1C	i	nt	i	i	i	i
Nc1ccc(N2CCN(c3ccc(F)cc3)CC2)cc1	i	i	i	i	i	nt
C[C@H]1CN([C@@H](C)CO)C(=O)c2c(c3ccccc3n2C)-c2ccccc2CO[C@H]1CN(C)Cc1ccc2c(c1)OCCN2C	i	nt	i	44	i	nt
COc1ccc(-c2cc3nc(-c4ccccc4)cc(N4CCN(C(=O)c5ccsc5)CC4)n3n2)cc1	i	nt	i	i	63	i
Cc1ccc(-c2cccc(C3CC=CC4C3C(=O)N(Cc3ccccc3)C4c3ccc(C(F)(F)F)cc3)c2)cc1 (stereo not drawn)	i	i	i	i	93	i
COC(=O)N/N=C/c1cc(C)n(-c2cccc3ccccc23)c1C	nt	i	i	nt	nt	i
CC(C)CCn1c(N)c(S(=O)(=O)c2cccs2)c2nc3ccccc3nc21	i	i	i	i	i	i
CCc1cccc(NC(=O)C2CCN(S(=O)(=O)c3ccc4c(c3)NC(=O)CO4)CC2)c1	i	i	i	i	i	i
CCNC(=O)[C@@H]1[C@@H](CO)[C@@H]2Cn3c(ccc(/C=C/c4ccccc4)c3=O)[C@H]1N2	i	nt	i	i	i	i
CCc1cc(Cn2nc(-c3ccccc3)cc2C(=O)NCC2CC2)on1	i	i	i	i	47.8	i
CS(=O)(=O)N1CCc2cc(C(=O)N3CCN(c4ccc(F)cc4)CC3)ccc21	i	i	i	i	i	i
C[C@H]1CCCCO[C@H](CN(C)C(=O)Nc2ccc3c(c2)OCO3)[C@@H](C)CN([C@@H](C)CO)C(=O)c2cc(NC(=O)Cc3ccccc3)ccc2O1	nt	nt	i	nt	27.1	i
Cc1ccc(S(=O)(=O)NCc2ccccc2)cc1C(=O)N1CCN(S(=O)(=O)c2ccccc2F)CC1	i	nt	i	i	58.1	i
C[C@@H]1CN([C@@H](C)CO)C(=O)c2cccc(NS(C)(=O)=O)c2O[C@H]1CN(C)C(=O)Nc1ccc(C(F)(F)F)cc1	i	nt	i	i	79	i
CCOC(=O)N1CCC(NS(=O)(=O)c2ccc(C#N)cc2)CC1	i	i	i	i	47	i
Cc1cc2nc(-c3ccc(SCC(=O)Nc4ccc(S(=O)(=O)N5CCCC5)cc4)nc3)[nH]c2cc1C	nt	i	i	nt	nt	i
C[C@@H]1CN([C@H](C)CO)C(=O)CCCn2nncc2CO[C@@H]1CN(C)C(=O)Cc1ccccc1	i	nt	i	i	32.8!	i
O=C(Nc1cccc(-c2cn3cccnc3n2)c1)c1ccco1	i	i	i	i	i	i
CCc1ccc(CNC(=O)c2ccc(NC(=O)C3=CSCCO3)cc2)cc1	i	23	i	i	i	i
CN(C)N1C(N)=C(C#N)C(c2ccc3c(c2)OCO3)C2=C1CCCC2=O (stereo not drawn)	i	i	i	25.6	i	i
O=C(COc1ccccc1)NCC(=O)N/N=C/c1ccc(Br)cc1	i	i	i	i	70	i
Cc1ccc(NC(=O)C2CCCCC2)cc1C	i	i	i	i	70	i
CCCc1cc2c(OC)ccc(O)c2c(=O)n1C	i	nt	53.3	i	i	nt
Cc1cccc(C)c1OCC(=O)OC/C(O)=C(\C#N)c1nc2ccccc2[nH]1	i	i	nt	i	33	i
